# Screening results (PubChem)
# Most compounds without a hit are left out; they make up all but 11% or so of the library.
# Pf growth 96h: P. falciparum growth inhibition at 96 hour, primary screen for plastid delayed-death inhibitors. Potency, µM (highest dose often 28.7 µM), actives largely listed as inhibitors. P. falciparum luciferase reporter growth, 96 h. hit rate 6.9% among 320,000
#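 Readout is luminescence from an integrated firefly luciferase in P. falciparum. Red cells, 2% hematocrit and 0.05% parasitemia final, were cultured with compound through two parasite generations (96 hours) at 37 C, 5% CO2.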
# HCV inhibitor: inhibitors of hepatitis C virus infection; Huh7.5.1 HCVcc-Cre infection, luciferase reporter, 44 h; Potency, µM (series often up to 41.8 µM), actives largely listed as inhibitors; hit rate 3.4% among 340,000; AID 651820
#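 Seed cells (1,000/well) for 4 h; treat with compound and infect with HCVcc-Cre, moi about 0.5. Incubate 44 h, then detect luciferase activity.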
# AMA1 RON2 block: disrupts binding of P. falciparum AMA1 to RON2; hit rate 0.2% among 360,000; Potency, µM (top dose mostly 58.2 µM), hits mostly inhibitors; AlphaScreen AMA1-biotinylated RON2 peptide binding; AID 720542; note: nearly all actives have a fitted effect of over 45% in size
#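 AMA1 (3D7) with his tag at 25 nM final met compounds first, then biotinylated RON2 peptide at 25 nM; detection used donor plus acceptor beads, 10 µg/mL apiece, read by AlphaScreen after 30 min at room temperature.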
# Pf growth 48h: inhibits P. falciparum growth in the first generation, 48 h | P. falciparum luciferase growth in erythrocytes, 48 h | Potency, µM (titrated, usually from 28.7 µM), actives largely listed as inhibitors | hit rate 5.9% among 310,000
#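 Compounds are pin-transferred into medium, infected erythrocytes (2% hematocrit, 0.1% parasitemia final) are added, and plates sit one parasite generation at 37 C in 5% CO2. Detection reagent is then added and luminescence measured.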
# Numbers stand for hits; 0 = inactive; ? = inconclusive; - = no result given; [ ] = another dose, or the depositor's remark. Calls come from the whole dose curve; as a rule, active = well fitted curve in the direction sought with a large enough effect; inconclusive = small, poorly fitted or top-dose-only effect, or another doubt; inactive = no such curve, though single readings can be large; an effect the other way counts as inactive or inconclusive.
SMILES,Pf growth 96h,HCV inhibitor,AMA1 RON2 block,Pf growth 48h
CC(C)(C)C1CCC(=NNC(=O)c2ccco2)CC1 (stereo unspecified),?,0,0,0
COc1ccc(C(CNC(=O)c2oc3cc(Br)ccc3c2C)N2CCCCC2)cc1 (stereo unspecified),0,0,0,?
CCCNC(=O)c1ccc(N2CCC3(CC2)CC(c2ccccc2)=NO3)c(NC(=O)c2ccc(Br)cc2)c1,1.9µM,?,0,?
NC(=O)CC(NC(=O)Cc1cccc2ccccc12)c1ccc(N2CCN(c3ccccn3)CC2)c([N+](=O)[O-])c1 (stereo unspecified),0,0,0,0
CNc1ccc(C=C2C=Cc3ccccc32)cc1,-,?,25.1µM,-
CN(C)C(CNC(=O)c1ccc(Cl)c(S(=O)(=O)N2CCCCCC2)c1)c1ccccc1 (stereo unspecified),?,6.31µM,0,5.22µM
COc1cc(Cl)c(C)cc1NC(=O)CN1CCN(C(=O)C2CC2)CC1,?,?,0,?
C=CCN1C(=O)NC(=O)/C(=C/c2c(CCN(C)C(=O)c3ccccc3)cc3c(c2OC)OCO3)C1=O,0,0,0,?
CC1(C)Cc2cccc(OCC(O)CN3CCN(c4ccccn4)CC3)c2O1 (stereo unspecified),?,0,0,12µM
COCCNC(=O)c1ccccc1NC(=O)CSc1ccc(C)cc1,0,0,0,0
Cc1ccc(N=C2SC(C(=O)O)CC(=O)N2C)cc1C (stereo unspecified),11.7µM,0,0,0
Cc1nnc(NC(=O)C2CCN(S(=O)(=O)c3ccc(F)c(Cl)c3)CC2)o1,15µM,0,0,6.6µM
CCc1cc(=O)oc2cc(C)cc(OC(C)C(=O)NCc3cccnc3)c12 (stereo unspecified),?,0,0,?
O=C1C(=Cc2ccccc2O)SC(=S)N1CCCN1CCOCC1,-,-,0,-
CCOC(=O)Cc1csc(NC(=O)/C=C/c2ccc(Cl)cc2)n1,?,11µM,0,0
CC(C)(C)NCc1cc(Cl)ccc1OCc1ccccc1F,8.3µM,0,0,0[5.75 µM]
Nn1c(SCC(=O)Nc2cccc(Br)c2)nnc1C1CC1,-,?,0,-
CNS(=O)(=O)c1cccc(C(=O)NCC(c2cccs2)N2CCOCC2)c1 (stereo unspecified),0,0,0,0
CN(C(=O)CN1CCN(c2cc(-c3cccc4oc5ccccc5c34)ncn2)CC1)c1ccccc1,-,-,0,-
N#Cc1c(NCCN)nc(NCc2ccccc2)c2c1CCN(Cc1ccccc1)C2,0,?,0,9.3µM
COc1ccc(Cl)cc1NC(=O)CN1CCCCCC1,?,0,0,0
CC1CCC(C(C)C)C(OC(=O)CSc2n[nH]c(=O)[nH]c2=O)C1 (stereo unspecified),13.1µM,?,0,0
Cc1ccc(CNC(=O)c2ccc(N3CCC4(CC3)CC(c3cccc(Br)c3)=NO4)c(NC(=O)c3ccc(Br)cc3)c2)cc1,-,0,0,-
COc1cnc(-c2ccccn2)nc1Sc1c(Cl)cccc1Cl,2.1µM,?,0,1.7µM
O=C(N/N=C/c1ccc(N2CCOCC2)c([N+](=O)[O-])c1)c1ccc(F)cc1,-,0,0,?
SMILES,Pf growth 96h,HCV inhibitor,AMA1 RON2 block,Pf growth 48h
COc1ccc(C2SCCN2C(=S)Nc2cccc(C(F)(F)F)c2)cc1 (stereo unspecified),9.3µM,0,0,2.3µM
CC1(C)Cc2cccc(OCC(=O)Nc3ccccc3F)c2O1,0,0[8.37 µM],0,0
CCn1c(C)nc2cc(-c3nnc(-c4c(-c5ccccc5)noc4C)o3)ccc21,0,?,0,9.3µM
S=C(Nc1ccc2nsnc2c1)N1CCCCC1,0,0,0,0
CC(CCc1ccccc1)NC(=O)CSc1nnnn1C (stereo unspecified),4.7µM,0,0,0
O=C(O)COc1ccccc1C(Nc1cccnc1)c1cc(Cl)c2cccnc2c1O (stereo unspecified),0,0,0,0
Cc1ccccc1S(=O)(=O)Cc1ccc(C(=O)N2CC(C)CC(C)C2)o1 (stereo unspecified),16.5µM,0,0,-
COCCNC(=O)c1cc(-c2ccccc2C)n(CC2CC(c3cccc([N+](=O)[O-])c3)=NO2)n1 (stereo unspecified),-,?,0,-
CCCCCn1c(=O)[nH]c2cc(C(=O)NC3CCN(Cc4ccccc4)CC3)ccc2c1=O,-,0,0,-
Cc1ccc2c(c1)N(Cc1cccc(C#N)c1)C=NS2(=O)=O,0,0,0,0
NS(=O)(=O)c1ccc(CCNC(=S)NC2CCCCC2)cc1,0,0,0,0
Cc1ccc(Cn2c(C3CCCN3c3nc(-c4cc(Cl)c(N)c(Cl)c4)cs3)nc3cc(C(=O)NCCCO)ccc32)cc1 (stereo unspecified),-,1.41µM,0,-
Cc1ccc(CNC(=O)c2c(-c3ccccc3Cl)noc2C)cc1,0,0,0,0
N#CCC(=O)Nc1ccc(C(=O)OCC(=O)N(C2CCCCC2)C2CCCCC2)cc1,?,0,0,12µM
O=C(Nc1nccs1)c1cnc2sccn2c1=O,-,-,0,-
C[n+]1ccccc1/C=C/c1ccc2ncccc2c1,?,0,0,1.17µM
C=CCc1cc2c(oc(=O)c3ccccc32)c(C)c1O,15µM,0,0,0
Cc1ccc(N2CC(C(=O)N3CCN(c4ccccn4)CC3)CC2=O)cc1 (stereo unspecified),-,0,0,-
COc1ccc(C(=O)NCCN2CCCC2)cc1[N+](=O)[O-],2.6µM,0,0,?
O=C(CCN1C(=O)/C(=C\C=C\c2ccccc2)SC1=S)Nc1ccccc1C(=O)O,9.3µM,0,0,0
O=C(CSc1nnc2c(n1)[nH]c1ccccc12)Nc1ccc(N2CCOCC2)cc1,0,?,0,0
O=C(CN1CCN(Cc2ccccc2Cl)C1=O)NCCCN1CCOCC1,0,0,0,0
Cc1ccc(-n2nc3c(=O)n(C(C)C(=O)NCCC4=CCCCC4)nc(C)c3c2C)cc1 (stereo unspecified),9.3µM,10µM,0,?
O=C(Nc1nnc(Cc2ccc(F)cc2)s1)Nc1ccccc1F,12µM,0,0,0
Cc1cc(/C=N/n2c(COc3ccccc3C)nc3ccccc3c2=O)c(O)c([N+](=O)[O-])c1,?,?,?,3.29µM
SMILES,Pf growth 96h,HCV inhibitor,AMA1 RON2 block,Pf growth 48h
N#Cc1ccc(OCC(=O)Nc2cc(S(=O)(=O)N3CCCCC3)ccc2N2CCCCC2)cc1,?,?,0,0
COC(=O)c1oc2ccccc2c1NC(=O)c1ccccc1O,0,?,0,10µM
COc1ccc(OC)c(Cc2nnc(CCC(=O)NC3C4CC5CC(C4)CC3C5)o2)c1 (stereo unspecified),0,0,0,10µM
COc1ccccc1NC(=O)CN1CCCCCC1,0,0,0,0
CCCC(=O)NCCCCNC(=O)CCC,0,0,0,0
COc1ccccc1/C=C1\SC(=S)N(CCC(=O)Nc2cc(C)on2)C1=O,9.3µM,?,0,0
O=C(NCc1ccco1)Nc1nnc([C@H]2C[C@H](O)[C@@H](CO)O2)s1,-,-,0,-
Cc1cc(C(=O)Nc2c(C)nn(Cc3ccccc3Cl)c2C)no1,0,0,0,2.6µM
CCOc1ccccc1OCC(=O)NN1Cc2ccccc2C1=N,0,0,0,-
